# Data: PubChem BioAssay (NCI)
# About 83,000 compounds went through this panel and 20% of them were active in at least one assay; those are over-represented in the sample as a whole.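 Each cell line was grown in a 96-well plate and treated with one concentration of compound for 48 hours. Values below 10 were considered active.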 Unmarked numbers belong to inactive results. The source made the active and inactive calls.
# Key:
# Test in all cases: NCI-60 one-dose screen, 48 h (100 = growth as untreated, 0 = no growth, -100 = all killed)
# [1] = test system: NCI-H23 lung; details: 10 µM unless noted
# [2] = test system: NCI-H226 lung; details: 10 µM unless noted
# [3] = test system: NCI-H322M lung; details: 10 µM unless noted
# [4] = test system: HOP-62 NSCLC; details: 10 µM unless noted
# [5] = test system: NCI-H460 lung; details: 10 µM unless noted
# [6] = test system: HOP-92 NSCLC; details: 10 µM unless noted
# [7] = test system: NCI-H522 lung; details: 10 µM
# [8] = test system: 786-0 renal; details: 10 µM unless noted
# [9] = test system: COLO 205 colon; details: 10 µM unless noted
SMILES,growth [1],growth [2],growth [3],growth [4],growth [5],growth [6],growth [7],growth [8],growth [9]
O=c1[nH]cc(Nc2cc(Cl)c3nonc3c2[N+](=O)[O-])c(=O)[nH]1,91.2%,92.3%,110%,102%,107%,95.5%,98%,105%,109%
CCOc1nc(-c2ccco2)n2nc(-c3ccco3)cc2n1,107%,92.4%,116%,118%,102%,92%,99.1%,103%,131%
CSc1nc(N)c2c(n1)N(C)C=NS2(=O)=O,105%,101%,114%,123%,115%,79.1%,105%,108%,101%
CN1CCC[C@@H]1CCO[C@](C)(c1ccccc1)c1ccc(Cl)cc1,79.9%,75.5%,78.4%,75.2%,91.3%,51.6%,88%,66.5%,20%
COc1ccc2nc(N/N=C(\C)c3ccccn3)cc(C)c2c1,19.8%,-49.5% (active),8.51% (active),2.82% (active),-68% (active),7.16% (active),-20.8% (active),-89.7% (active),-78.2% (active)
c1ccc2nc(N/N=C3\CCCCC3C3CCCCC3)ccc2c1 (stereo unspecified),40.1%,53.8%,64.5%,8.28% (active),39.7%,-11.3% (active),60%,48.6%,41%
COc1ccc(CNC(=O)c2c(C)n([O-])c3ccccc3[n+]2=O)cc1,93.8%,102%,144%,94.3%,112%,82.6%,-15.1% (active),101%,122%
O=C(Nc1ccc(Cl)cc1)Nc1ccccc1CNc1nc(Nc2ccc(OCCN3CCCC3)cc2)ncc1Cl,33.5%,97%,101%,82.2%,-77.7% (active),72.9%,-17% (active),-86.6% (active),37.8%
NS(=O)(=O)c1cc2c(cc1Cl)NC=NS2(=O)=O,109%,99%,98.5%,98.5%,110%,106%,91.4%,98.9%,110%
CC1c2ccccc2-c2ccccc2N1C (stereo unspecified),105%,105%,101%,100%,105%,86.1%,87.5%,104%,107%
COc1ccc(C2CC(c3ccc(Nc4ccnc5cc(Cl)ccc45)cc3)=NN2C(C)=O)cc1 (stereo unspecified),84.3%,79.2%,98.8%,89.4%,85.4%,36.5%,67.3%,81.2%,96%
CN1CCN(CCCOc2ccc3ncnc(Nc4ccc(OCc5cccc(F)c5)c(Cl)c4)c3c2)CC1,54.9%,88.8%,-9.88% (active),19.7%,-68.9% (active),35%,-43.4% (active),-86.6% (active),-46.5% (active)
CC[C@H]1CN2CCc3cc(OC)c(OC)cc3C2C[C@@H]1CC1NCCc2cc(OC)c(OC)cc21 (stereo partly specified),-34.3% (active),-25.4% (active),-23.2% (active),-29.4% (active),-25.6% (active),-17.8% (active),-71.2% (active),-19.6% (active),-66.1% (active)
CCCCCCCCCCN1CCC(N2CCCCC2)CC1,38%,69.5%,88%,-64.7% (active),-37.9% (active),-12.4% (active),-59.7% (active),-93.1% (active),-85.7% (active)
NS(=O)(=O)c1cc(C2(O)NC(=O)c3ccccc32)ccc1Cl (stereo unspecified),106%,97.9%,89.6%,109%,111%,104%,99.5%,102%,103%
OCCN1CCN(CCCN2c3ccccc3Sc3ccc(C(F)(F)F)cc32)CC1,65.5%,82.7%,65%,45.9%,6.79% (active),6.66% (active),19.5%,38.7%,-81.9% (active)
O=C1/C(=C/c2ccccc2O)C(=S)SN1Cc1ccco1,105%,103%,90.3%,92.7%,106%,97.7%,83.2%,103%,113%
Cc1cn(C(C=O)OC(C=O)CO)c(=O)[nH]c1=O (stereo unspecified),107%,105%,106%,102%,105%,104%,98%,107%,109%
C[C@H]1O[C@@H](O[C@H]2[C@@H](O)C[C@H](O[C@H]3[C@@H](O)C[C@H](O[C@H]4CC[C@]5(C)C6C[C@@H](O)[C@]7(C)[C@@H](C8=CC(=O)OC8)CC[C@]7(O)C6CC[C@@H]5C4)O[C@@H]3C)O[C@@H]2C)C[C@H](O)[C@@H]1O (stereo partly specified),-54.9% (active),-100% (active),-75.3% (active),-100% (active),-95.1% (active),-26% (active),-83.9% (active),-91.7% (active),-85.9% (active)
CC(C)Sc1nc(Cl)c(C#N)c(-c2ccc(F)cc2)n1,100%,103%,102%,109%,113%,92.2%,86.8%,96.4%,115%
CC(C)CC1NC(=O)C(CCCN)NC(=O)C(C(C)C)NC(=O)C2CCCN2C(=O)C(Cc2ccccc2)NC(=O)C(CC(C)C)NC(=O)C(CCCN)NC(=O)C(C(C)C)NC(=O)C2CCCN2C(=O)C(Cc2ccccc2)NC1=O (stereo unspecified),-75.9% (active),-59.7% (active),-65.5% (active),-86.5% (active),-73.2% (active),-56.7% (active),-80.7% (active),-85.9% (active),-90.2% (active)
CC(C)=CCNc1ncnc2c1ncn2C1OC(COP(=O)(O)O)C(O)C1O (stereo unspecified),57.8%,45.7%,41.1%,46.1%,80.3%,74.5%,9.55% (active),43.3%,63%
COc1ccc2c(c1)CC/C(=C\c1ccc(OCC(=O)Nc3nc4ccccc4s3)cc1)C2=O,79.5%,90.4%,98.6%,83.2%,113%,61.1%,85.4%,92.3%,122%
Cc1ccc(S(=O)(=O)NCCN2c3nc4ccccc4cc3Sc3cc4ccccc4nc32)cc1,56.9%,65.6%,91.7%,55.8%,70.8%,15.7%,52.8%,61.9%,113%
CC1CN(/N=C/c2ccc([N+](=O)[O-])o2)C(=N)O1 (stereo unspecified),97.1%,96.3%,117%,103%,96%,88.8%,87.8%,108%,113%
Cn1cnc([N+](=O)[O-])c1Sc1nc(N)nc2nc[nH]c12,52.9%,74.1%,77.3%,22.8%,20.6%,-3.12% (active),41.3%,14.6%,96.9%
CCOC(=O)CCC(=O)O[C@H]1[C@H](O[C@@H]2[C@@H](C)[C@H](O[C@H]3C[C@@](C)(OC)[C@@H](O)[C@H](C)O3)[C@@H](C)C(=O)O[C@H](CC)[C@@](C)(O)[C@H](O)[C@@H](C)C(=O)[C@H](C)C[C@@]2(C)O)O[C@H](C)C[C@@H]1N(C)C,99.6%,97.2%,90.2%,94.6%,119%,102%,92.6%,98.2%,109%
O=Nc1c2cccnc2n2nnc3ccc(Cl)cc3c12,66.4%,85.9%,107%,115%,27.7%,-40.5% (active),-71.5% (active),59%,-5.58% (active)
O=C(CNc1ccc2c(c1)C(=O)c1ccccc1C2=O)Nc1ccc2c(c1)C(=O)c1ccccc1C2=O,-70.5% (active),-62% (active),-95.2% (active),-86.5% (active),-71.6% (active),-65.7% (active),-96.2% (active),-90.3% (active),-89% (active)
